Assay outcomes: PubChem BioAssay, The Scripps Research Institute Molecular Screening Center
Hits are enriched below; roughly 2.9% of the tested compounds scored in any of these assays.
PAFAH1B3 inh: PAFAH1B3 enzyme inhibitors, primary screen, biochemical, fluorescence polarization, human | Platelet-activating factor acetylhydrolase IB subunit alpha1 (Homo sapiens), Q15102 | recombinant PAFAH1B3, FP-rhodamine probe | inhibition, % at 3.39 µM | actives 0.28% (n = 340,000) | AID 492972, 2010;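 active = inhibition above the screen-wide average of all tested compounds plus 3 SD, cut at about 25% in these data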;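 note: 0% = enzyme with DMSO only and 100% = wells lacking PAFAH1B3 protein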
Target sequence (Q15102 whole entry, looked up): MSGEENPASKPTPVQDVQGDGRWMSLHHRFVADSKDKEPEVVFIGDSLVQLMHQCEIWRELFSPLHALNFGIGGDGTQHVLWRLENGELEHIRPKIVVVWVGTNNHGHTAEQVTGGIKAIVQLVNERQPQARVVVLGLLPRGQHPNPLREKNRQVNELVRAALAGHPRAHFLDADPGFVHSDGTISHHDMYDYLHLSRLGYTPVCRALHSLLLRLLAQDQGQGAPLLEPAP
PAFAH2 FP inh: PAFAH2 enzyme inhibitors, primary screen, biochemical, fluorescence polarization, human; Platelet-activating factor acetylhydrolase 2, cytoplasmic (Homo sapiens), Q99487; recombinant PAFAH2, FP-rhodamine activity probe; inhibition, % at 3.39 µM; actives 0.99% (n = 340,000);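 active = inhibition above the mean over all tested compounds plus 3 SD, cut at about 30% in these data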;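 note: inhibitors block probe labeling of enzyme so polarization drops; 0% = enzyme with DMSO and 100% = wells lacking PAFAH2 protein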
PAFAH1B2 FP inh: PAFAH1B2 enzyme inhibitors, primary screen, biochemical, fluorescence polarization, human; recombinant PAFAH1B2, FP-rhodamine activity probe; inhibition, % at 3.39 µM; actives 1.2% (n = 340,000);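 active = inhibition above the mean of all tested compounds plus 3 SD, cut at about 24% in these data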;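 note: 0% = enzyme with DMSO and 100% = wells lacking PAFAH1B2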
EBNA-1 inhibitor: EBNA-1 DNA-binding inhibitors, primary screen, biochemical, fluorescence polarization | AID 1950, 2009 | inhibition, % at 14.8 µM | actives 0.34% (n = 300,000); in the data active = inhibition above about 28%
ZTA counter: counter-screen for EBNA-1 inhibitors: inhibitors of Epstein-Barr virus ZTA. P03206. ZTA-DNA binding, fluorescence polarization. inhibition, % at 11 µM. actives 0.15% (n = 320,000). AID 2234; in the data active = inhibition above about 33%
pPAFAH inh: pPAFAH enzyme inhibitors, primary screen, biochemical, fluorescence polarization, human; inhibition, % at 3.39 µM; AID 463082, 2010; recombinant pPAFAH, FP-rhodamine probe fluorescence polarization; actives 1.5% (n = 330,000); Platelet-activating factor acetylhydrolase (Homo sapiens), Q13093;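 active = inhibition above the mean inhibition across the screen plus 3 SD, cut at about 25% in these data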;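 note: inhibitors block binding of the rhodamine activity-based probe so polarization drops; 0% = enzyme with DMSO and 100% = wells lacking pPAFAH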
Target sequence (Q13093 whole entry, looked up): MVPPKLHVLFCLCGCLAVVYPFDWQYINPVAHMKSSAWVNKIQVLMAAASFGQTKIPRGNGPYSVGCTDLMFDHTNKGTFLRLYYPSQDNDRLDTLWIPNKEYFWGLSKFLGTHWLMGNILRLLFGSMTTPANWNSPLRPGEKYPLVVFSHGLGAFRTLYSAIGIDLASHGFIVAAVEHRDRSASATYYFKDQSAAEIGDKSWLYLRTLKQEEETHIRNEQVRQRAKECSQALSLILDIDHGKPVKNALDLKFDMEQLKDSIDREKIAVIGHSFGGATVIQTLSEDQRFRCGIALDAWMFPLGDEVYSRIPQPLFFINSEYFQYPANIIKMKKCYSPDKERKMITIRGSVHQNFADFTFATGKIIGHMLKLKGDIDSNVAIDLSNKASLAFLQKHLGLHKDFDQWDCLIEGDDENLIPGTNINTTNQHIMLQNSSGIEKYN
pPAFAH FP conf: pPAFAH (PLA2G7) enzyme inhibitors, confirmation, biochemical, fluorescence polarization, human. actives 72% (n = 2,300). shares compounds with pPAFAH inh. inhibition, % at 3.39 µM. recombinant pPAFAH, FP-Rh probe fluorescence polarization;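 active = mean inhibition of the triplicate above the hit cutoff set for the earlier primary screen, cut at about 25% in these data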;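 note: 0% = enzyme with DMSO and 100% = wells lacking pPAFAH enzyme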
* hit, by the source's call; x = no result given.

SMILES | PAFAH1B3 inh | PAFAH2 FP inh | PAFAH1B2 FP inh | EBNA-1 inhibitor | ZTA counter | pPAFAH inh | pPAFAH FP conf
COc1ccc(/C=C2/C(=O)N(c3nc4ccccc4s3)N=C2CSc2ccc(Cl)cc2)cc1 | 4.3 | -7.9 | -6.8 | 8.6 | 18.4 | 50.7* | 17.7
Cc1ccc(SCC(=O)OC(C)C(=O)NC2CCCCC2C)c(C)c1 (centres undefined) | 7.3 | 12.3 | 9.2 | x | 15.3 | 8.2 | x
O=C(c1cccs1)N(c1ccc(Br)cc1)C1C=CS(=O)(=O)C1 (centres undefined) | -15.5 | -6.1 | -1.6 | 6.9 | -3.6 | 3.4 | x
CN(Cc1ccccc1F)C(=O)CN1CCN(S(=O)(=O)c2ccc3c(c2)OCCCO3)CC1 | -4.0 | -2.8 | 4.4 | x | -5.6 | -1.5 | x
O=C(O)c1ccc(CN(c2ccccc2)S(=O)(=O)c2ccccc2)cc1 | 4.0 | 3.9 | 2.0 | -3.1 | 11.0 | 4.6 | x
CCCCn1c(N)c(N(CC(C)C)C(=O)CN2C(=O)c3ccccc3C2=O)c(=O)[nH]c1=O | 7.3 | -0.7 | 0.2 | -1.2 | 12.2 | 4.2 | x
COc1ccccc1NS(=O)(=O)c1cc(-c2cc(C)no2)ccc1OC | 14.8 | 7.3 | 3.9 | -5.1 | -6.7 | 0.6 | x
Cc1ccc(NC(=O)c2ncn(CCCN3CCN(Cc4cccc5ccccc45)CC3)n2)cc1C | 0.6 | -4.6 | 5.3 | x | x | x | x
CCc1nc(Nc2ccc(N3CCN(C(C)=O)CC3)cc2)c2oc3ccccc3c2n1 | -1.7 | 5.7 | 1.1 | 7.7 | -3.3 | 41.5* | 33.2*
Cc1cc(C)c2c(-n3cccc3)c(C(=O)NNS(=O)(=O)c3ccccc3)sc2n1 | -4.5 | 1.0 | 4.8 | 2.5 | 1.7 | 3.6 | x
CCCC(=Nc1ccccc1)C1=C(O)C(C(=O)OC)C(C)(C)CC1=O (centres undefined) | 1.3 | -0.4 | 1.2 | -3.1 | -4.5 | 2.4 | x
NC(=O)c1ccc(-n2nnnc2SCC(=O)c2ccc(O)c(O)c2)cc1 | 15.6 | 14.1 | 4.6 | -12.7 | 0.5 | 36.8* | 66.8*
NS(=O)(=O)c1ccc(N=Nc2c(O)c(C(=O)O)cc3ccccc23)cc1 | 12.8 | 15.8 | 2.6 | -0.1 | 2.2 | 40.9* | 26.2*
COCCN1C=C2C(=O)C(C)(OC(=O)CCC(=O)OC)C(=O)C(Br)=C2C=C1c1ccc(OC)cc1 (centres undefined) | 7.6 | 0.9 | 12.7 | 3.7 | -2.0 | 9.2 | x
COC(=O)c1cc(S(=O)(=O)C(C)C)c(S(C)=O)s1 (centres undefined) | 11.7 | 4.3 | -0.8 | -2.3 | 3.7 | 4.5 | x
N#CC1=C(N)Oc2cc(N)ccc2C1c1ccc(Cl)cc1 (centres undefined) | 12.3 | 5.0 | 16.2 | -2.5 | -26.3 | 42.7* | -0.1
COc1ccc(C(C(=O)NCC2CCCO2)N(Cc2cccs2)C(=O)c2snc(C(N)=O)c2N)cc1OC (centres undefined) | -0.2 | 5.9 | 5.0 | -3.3 | -4.3 | 38.0* | 4.6
CC(=O)Nc1ccc(NC(=O)C(C)Sc2n[nH]c(-c3ccc(C)cc3)n2)cc1 (centres undefined) | -1.7 | -5.3 | 3.3 | 13.0 | 4.8 | 4.9 | x
CC1CCCC(NC(=O)COC(=O)/C=C/c2ccc(S(=O)(=O)N3CCOCC3)cc2)C1C (centres undefined) | -1.5 | -0.1 | 2.0 | 3.6 | 23.8 | 4.9 | x
CCOc1ccc(NS(=O)(=O)c2ccc(C(=O)NCC(c3ccc(OC)cc3)N3CCOCC3)cc2)cc1 (centres undefined) | -1.0 | 4.0 | 3.0 | -16.3 | -2.8 | 50.4* | 59.0*
Nc1cccc2c(=O)c3ccccc3[nH]c12 | 13.2 | -1.0 | 1.7 | -6.5 | 3.9 | 40.6* | 9.8
COc1ccc(OCCn2cc(/C=C(\C#N)C(=O)NCc3ccco3)c3ccccc32)cc1 | -6.3 | -11.1 | 0.9 | 25.2 | 17.3 | 0.3 | x
COc1ccc(-c2cc(=O)oc3cc(OC(C)C(=O)O)ccc23)cc1 (centres undefined) | 7.0 | -8.0 | 1.1 | 5.5 | -10.1 | -4.5 | x
Cn1nc(-c2ccccc2)cc1NS(=O)(=O)c1ccc(C#N)cc1 | 7.2 | 2.2 | 2.2 | -4.5 | 8.1 | -0.1 | x
O=C(O)c1ccc(N/N=C/c2ccc(-c3ccccc3Cl)o2)cc1 | 8.2 | 7.2 | 1.8 | -2.6 | -4.7 | 45.5* | 16.0
SMILES | PAFAH1B3 inh | PAFAH2 FP inh | PAFAH1B2 FP inh | EBNA-1 inhibitor | ZTA counter | pPAFAH inh | pPAFAH FP conf
Cc1ccc(/C=N\NC(=O)/C(=C\Nc2nccc(C)n2)NC(=O)c2ccccc2)cc1 | 9.5 | 5.9 | 0.3 | -0.3 | 2.9 | 2.1 | x
CC(=O)c1ccc(O)c(CC=C(C)C)c1O | 7.2 | -4.7 | -2.3 | -10.9 | -6.6 | -9.7 | x
O=C(N/N=C/c1c[nH]c2ccccc12)c1cccc(Cl)c1 | -2.5 | 9.2 | 8.4 | 8.0 | -11.3 | 5.3 | x
CCN(CC)C(C(=O)Nc1ccc2c(c1)OCO2)c1ccccc1 (centres undefined) | 5.6 | 9.7 | 6.2 | -5.0 | -6.1 | 43.5* | 3.8
CC(=O)CSc1ccc(C(=O)O)cn1 | -5.5 | 0.6 | -0.8 | -4.8 | -1.1 | 2.6 | x
O=C1C=C(O)c2c(O)cc(O)c(O)c2C1=O | 40.0* | 44.8* | 19.3 | 7.0 | 12.2 | 85.4* | 51.8*
CC(CN1CCOCC1)OC(=O)Cc1ccc(Cl)cc1 (centres undefined) | 4.9 | -10.3 | 9.0 | -1.4 | 2.3 | 53.6* | 5.2
Oc1ccc2ccccc2c1N=Nc1ccc(F)cc1 | -43.4 | -112.9 | -42.2 | -3.2 | 5.5 | -6.1 | x
Cc1cc2oc(=O)cc(CN(C)Cc3cccc(F)c3)c2cc1C | 5.0 | -0.5 | 15.7 | -3.0 | 19.6 | 4.1 | x
Cc1ccc(NS(=O)(=O)c2ccc(-c3ccc(=O)[nH]n3)o2)cc1 | -3.0 | -3.0 | 5.4 | 1.3 | -10.8 | 35.9* | 21.6
CCC(=O)OC1(C)C(=O)C=C2C=C(c3ccsc3)OC=C2C1=O (centres undefined) | 6.0 | 15.8 | -5.3 | -0.5 | 12.1 | 48.2* | 33.8*
N#Cc1c(NCCCO)nc(-c2ccccc2)c2c1CCCC2 | 2.0 | -2.4 | 8.4 | -11.3 | -3.0 | 35.5* | 14.7
O=C(O)COc1cccc(/C=C2/SC(=S)N(Cc3ccccc3)C2=O)c1 | -1.5 | 1.3 | 3.2 | 26.2 | 11.0 | 39.9* | 32.6*
NS(=O)(=O)c1ccc(CCNC(=S)NC(=O)c2ccccc2Br)cc1 | 6.9 | -0.6 | -0.8 | x | x | 2.8 | x
CCN(CC)c1ccc(NS(=O)(=O)c2ccc3c(c2)oc(=O)n3C)c(C)c1 | -2.5 | -2.3 | 1.9 | -5.7 | -12.9 | 40.5* | 43.9*
Cc1ccc(C(NC(=O)C(C)C)c2cc([N+](=O)[O-])c3cccnc3c2O)cc1 (centres undefined) | 17.4 | 17.1 | 4.5 | -1.3 | 0.1 | 53.8* | 74.0*
